In PubChem BioAssay (NCATS):
Records with an inconclusive call do not appear. Activity calls are given as the source filed them. Calls come from the whole dose curve; as a rule, active = well fitted curve in the direction sought with a large enough effect; inconclusive = small, poorly fitted or top-dose-only effect, or another doubt; inactive = no such curve, though single readings can be large; an effect the other way counts as inactive or inconclusive. Square brackets hold non-standard residues; d marks the D form. Peptide text beside a SMILES is read from it. ξ: configuration not given here. ξL = CC(C)CC(N)C(=O)O

How the values were obtained:
[1] = HEK-293 Cancer Cell Toxicity qHTS against the NCATS CANVASS Library (AID 1347355); note: nearly all actives have a fitted effect of over 65% in size; note: potency is the fitted concentration of half-maximal effect
In short: (§1)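 1000 cells/well, 4 h pre-incubation 37 °C/5% CO2; 11-pnt titration; 72 h; CellTiter-Glo 15 min RT, luminescence.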

[2] = KB-8-5-11 Cancer Cell Toxicity qHTS against the NCATS CANVASS Library (AID 1347364); note: nearly all actives have a fitted effect of over 75% in size; note: potency is the fitted concentration of half-maximal effect
In short: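 CellTiter-Glo luminescence after 72 h exposure; 500 KB-8-5-11 cells/well, DMEM/10% FBS, 37C, 5% CO2; compounds in 11-pt qHTS. Follow-up confirmation included medium with 1uM tariquidar.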

[3] = qHTS for H2AX Agonists against the NCATS CANVASS Library (AID 1347378);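 note: phospho-H2AX S139 level in CHO-K1 lysates by TR-FRET emission ratio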
In short: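 CHO-K1, 1000 cells/well, o/n 37C; cpd several conc, 3 hr 37C, 0.76% DMSO; lyse 30 min RT; cryptate anti-pH2AX(S139) + d2 anti-H2AX, 24 hr RT; HTRF 665/620.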

[4] = qHTS for Activators of p53 Stress Response Pathway screened against the NCATS CANVASS Library (AID 1347388)
In short: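 Beta-lactamase reporter driven by p53 response elements in HCT-116 cells, read as the 460 nm/530 nm emission ratio after CCF4 loading, following 16 h of exposure to an 11-point series. Cell viability was measured in the same wells by CellTiter-Glo luminescence.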

[5] = Redox Reaction Profiling qHTS: Assay Interference Panel against the NCATS CANVASS Library (AID 1347401)
In short: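 Redox-cycling liability assessed as DTT-driven conversion of resazurin (5 uM, with 200 uM DTT, HEPES pH 7.3) to fluorescent resorufin. Fluorescence at 525/598 nm measured initially and after 15 min dark incubation.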

[6] = COV-362 Cancer Cell Toxicity qHTS against the NCATS CANVASS Library (AID 1347352); note: series mostly up to about 38 µM
In short: as §1

[7] = Secretion counterscreen for inhibitors of the SERCaMP assay screened against the NCATS CANVASS Library (AID 1347390);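 note: light from luciferase secreted into medium read as a measure of general secretion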; note: potency is the fitted concentration of half-maximal effect
In short: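 SH-SY5Y-GLuc STOP cells; 4 h attach; cpds 0.001 - 77 uM (qHTS, 11 pts), 20 h 37C/5% CO2; coelenterazine in glow buffer; luminescence, 5 s exposure.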

[8] = OV-SAHO Cancer Cell Toxicity qHTS against the NCATS CANVASS Library (AID 1347348); note: series mostly up to about 38 µM; nearly all actives have a fitted effect of over 55% in size
In short: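 In this cytotoxicity screen, 1000 cells per well rested 4 hours, then received compound (11 concentrations) for a 72-hour incubation; an ATP-dependent luminescent signal (CellTiter-Glo) was the endpoint.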

[9] = target: Cytochrome P450 3A4 (Homo sapiens) (UniProt P08684); assay: qHTS Assay for Activators of Cytochrome P450 3A4 (AID 885); note: nearly all actives have a fitted effect of over 65% in size
In short: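 Activators are scored by enhanced luminescence from CYP3A4 conversion of luciferin-PPXE (25uM, equal to KM) to luciferin, after 60 min at RT with an NADPH-regenerating system.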

[10] = Confirmation and Secondary Assay for Modulators of Hemoglobin Beta Chain Splicing at IVS2 654 locus (AID 910);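 note: HeLa cells stably carrying EGFP split by mutant beta-globin IVS2-654 intron; per-well total GFP intensity by laser scanning cytometry after 2-day treatment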
In short: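 Readout: per-well total peak green fluorescence (488 nm ex, 500–520 nm em) from objects 5–250 µm, reflecting correct splicing of an EGFP-654 reporter. Compounds were applied for 2 days at 37 °C to overnight-plated HeLa EGFP-654 cells; controls were DMSO and 500 nM IVS2-654 PNA.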

[11] = Confirmation and Secondary Assay for Modulators of Hemoglobin Beta Chain Splicing at IVS2 705 locus (AID 930);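 note: HeLa cells stably expressing the EGFP-705 splicing reporter; GFP fluorescence per well restored by corrected splicing of the IVS2-705 intron in EGFP; series mostly up to about 46 µM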
In short: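 HeLa IVS2-705 EGFP reporter cells, 500/well, compound 2 d at 37C; correct splicing yields fluorescent EGFP. Control: 500 nM antisense PNA. Read-out: total peak GFP intensity.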

Measured: Potency

Cytochrome P450 3A4 (Homo sapiens), sequence (P08684 whole entry, looked up): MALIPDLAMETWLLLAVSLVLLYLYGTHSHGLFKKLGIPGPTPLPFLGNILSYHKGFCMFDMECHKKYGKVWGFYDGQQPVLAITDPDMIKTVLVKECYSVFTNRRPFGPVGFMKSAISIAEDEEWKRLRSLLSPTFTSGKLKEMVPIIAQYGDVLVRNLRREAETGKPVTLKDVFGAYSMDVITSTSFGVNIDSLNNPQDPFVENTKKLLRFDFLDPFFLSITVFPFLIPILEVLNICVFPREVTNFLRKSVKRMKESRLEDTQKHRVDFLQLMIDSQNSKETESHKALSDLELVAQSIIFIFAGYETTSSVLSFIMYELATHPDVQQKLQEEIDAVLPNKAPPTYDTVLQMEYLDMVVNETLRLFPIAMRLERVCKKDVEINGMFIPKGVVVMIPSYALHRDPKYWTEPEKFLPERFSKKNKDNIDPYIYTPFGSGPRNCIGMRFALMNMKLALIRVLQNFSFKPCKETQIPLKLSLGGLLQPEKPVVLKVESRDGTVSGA

O=Cc1ccc2n1C[C@]1(OC2)O[C@H](CO)[C@@H](O)[C@@H]1O
inactive: [1] | [2] | [3]

C=C[C@@]1(C)CC[C@@H]([C@H](C)C(C)=O)O1
inactive: [1] | [2] | [3] | [4] | [5]

C/C=C/[C@H]1[C@H]2C(=O)c3c(O)c(C)c(O)c(C)c3[C@]1(C(=O)O)C(=O)C=C2C
inactive: [6] | [3] | [7] | [5]

CC(=O)c1c(C)cc2c(c1O)C(=O)c1c(O)cc(O)cc1C2=O
inactive: [6] | [2] | [3] | [5]

C=C[C@]1(C)CC[C@@H]([C@H](C)C(=O)CC=C(C)C)O1
inactive: [1] | [2] | [3] | [7] | [5]

CCC(C)=C1OC(=O)[C@H](C)[C@H](O)[C@H](Cc2cccnc2)NC(=O)C(NC(=O)c2ncccc2O)C(C)OC1=O (some centres not stated)
inactive: [6] | [3] | [4] | [7] | [5]

O=c1cc(-c2ccc(O)cc2)oc2cc(O)c([C@@H]3OC(CO)[C@H](O)[C@@H](O)[C@H]3O)c(O)c12 (some centres not stated)
inactive: [8] | [2] | [3] | [7] | [5]

C[C@@]12CCC[C@@](C)(C(=O)O)[C@H]1CC[C@@]13C[C@@H](CC[C@H]12)[C@](C)(O)C3
inactive: [6] | [3] | [7] | [5]

CC(=O)N[C@H](C)c1nc(/C=C/C=C/C(=O)CC2CC(=O)CC[C@]2(C)O)cs1 (some centres not stated)
inactive: [8] | [6] | [1] | [2] | [3] | [4]

CO[C@@H](C[C@@H](C)[C@@H](O)/C=C/C=C/CNC(=O)C(C)(C)[C@H](O)\C(C)=C/C=C\C=C\Cc1cnco1)[C@]1(O)[C@@H](C)C(=O)N(C)[C@@]12COC2=O
inactive: [6] | [1] | [2] | [7]

COc1ccc([C@@H]2c3cc4c(cc3C(=O)C(C)C2C)OCO4)cc1OC (some centres not stated)
inactive: [1] | [3] | [4] | [5]

COc1c(O)cc(O)c2c(=O)cc(-c3ccccc3)oc12
inactive: [8] | [1] | [3] | [7]

COc1cc2ccc(=O)oc2c(O)c1O[C@@H]1O[C@H](CO)[C@@H](O)[C@H](O)[C@H]1O
inactive: [6] | [1] | [3] | [4]

C/C(=C\[C@@H](C)CC/C=C/CC/C=C/C(=O)O)[C@H](O)[C@H](C)C(=O)CCCC1CC(=O)NC(=O)C1
inactive: [8] | [6] | [2] | [7]

CC[C@@H](C)[C@H]1NC(=O)C(CC(C)C)NC(=O)[C@@H](CC(C)C)NC(=O)[C@H](Cc2c[nH]c3ccccc23)NC(=O)CNC(=O)[C@@H](CC(N)=O)NC1=O (stereo partly drawn) (cyclo(GW[dL][ξL][dI][dN]))
inactive: [4] | [7]
active: [1] 11.8 µM

Cc1cc(O)cc2c1C(=O)c1c(O)cc(O)cc1C2=O
inactive: [8] | [3] | [7] | [5]

C=CC(C)(C)C(=O)[C@@H](C)[C@@H]1CC[C@@](C)(C=C)O1
inactive: [6] | [1] | [3] | [4]

CC[C@@H]1C[C@@]2(CC)OC(=O)[C@@]3(CC)[C@H](CC)[C@@H]1[C@@H]23
inactive: [8] | [2] | [3]

C=C1[C@@]2(C)CC3C4(C)CCC(O)C(C)(C)C4CCC3(C)[C@]1(C(=O)OC)C(=O)C(C)(O)C2=O (some centres not stated)
inactive: [8] | [2] | [3] | [4] | [5]

CC(C)=CCCC(C)(O)[C@H]1CC=C(C)C(O)C1 (some centres not stated)
inactive: [6] | [3] | [4] | [7] | [5]

C[C@@]12CCC[C@@](C)(C(=O)OP(=O)(O)OC[C@H]3O[C@@H](n4cnc5c(N)ncnc54)[C@H](O)[C@@H]3O)[C@H]1C[C@@H](O)[C@@]13C[C@@H](CC[C@@H]21)[C@](C)(O)C3
inactive: [6] | [1] | [4] | [7]

O=Cc1ccc2n1C[C@]1(C[C@H](O)[C@@H](CO)O1)OC2
inactive: [8] | [2] | [3] | [4] | [5]

COc1ccc(-c2oc3cc(OC)cc(OC)c3c(=O)c2O)cc1
inactive: [8] | [6] | [4]
active: [1] 18.7 µM

COC(=O)c1cccc2oc(-c3cccc4oc(-c5c(C)cccc5O)nc34)nc12
inactive: [1] | [3] | [4] | [7]

C[C@@]12CCC[C@@](C)(C(=O)O)[C@H]1C[C@@H](O)[C@@]13C[C@@H](CC[C@@H]21)[C@](C)(O)C3
inactive: [1] | [2] | [3] | [4] | [5]

O=C1CC(c2ccc(O)cc2)Oc2ccccc21 (configuration not stated)
not listed: [1] | [4] | [7] | [8]
inactive: all other assays above

C=C(Cl)[C@](Cl)(CBr)CC[C@@H](Br)C(C)(C)Cl
inactive: [6] | [5]
active: [2] 9.35 µM

C=C(C)C(=O)O[C@H]1C[C@@]2(C)OC(=CC2=O)/C(C)=C\[C@H]2OC(=O)C(=C)[C@H]12
inactive: [5]
active: [2] 2.96 µM | [7] 3.05 µM

O=C1CC(c2ccc(O)cc2)Oc2cc(O)cc(O)c21 (configuration not stated)
not listed: [6] | [8]
inactive: all other assays above

O=C1c2c(O)cc(O)cc2OC(c2ccc(O)cc2)C1O (configuration not stated)
inactive: [1] | [2] | [4] | [5]

CO[C@@H]1[C@H](O)[C@@H](C)O[C@@H](OC[C@@H]2C(C)OC(=O)/C=C/[C@H](C)C(O[C@@H]3O[C@H](C)CC4(OC(=O)O[C@@H]4C)C3O)[C@@H](C)CC(C)C(=O)/C=C/[C@H]3OC23)[C@@H]1OC (some centres not stated)
inactive: [2] | [4] | [7] | [5]
